# CHOP inh = inhibitors of CHOP induction in ER stress response; CHO-K1 CHOP-promoter luciferase, tunicamycin-induced, 15-18 h; inhibition, % at 10 µM; actives 3.8% (n = 220,000);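 active means compounds that reduced the stress-induced luciferase reporter signal by more than about 70% of percent inhibition, limit read from the data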;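 further: 0% = tunicamycin plus vehicle and 100% = wells without tunicamycin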
# RAM inhibit = blocks the yeast RAM network; AID 868; S. cerevisiae dse1pr::URA3 reporter, 5-FOA growth OD615, 2 d; analog-sensitive cbk1-as2 kinase mutant strain; actives 1.8% (n = 190,000); inhibition, % at 50 µM;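 active means inhibition above a set limit, 3 SD over mean compound inhibition, cut at about 8.4% in these data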;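 further: 0% = DMSO-only wells with no growth and 100% = 10 µM 1-NA-PP1 full growth; inhibition rescues growth on 5-FOA so higher OD means more RAM inhibition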
# WT yeast gro inh = growth inhibition of WT yeast, mitochondrial fusion screen. mitochondrial fusion phenotypic screen, WT strain. inhibition, % at 10 µM. actives 2.1% (n = 190,000). AID 1362; in the data active means inhibition above about 58%; tested in S. cerevisiae
# L major viab = inhibitors of Leishmania major promastigote growth. Leishmania major promastigotes, resazurin fluorescence viability. inhibition, % at 10 µM. actives 9% (n = 200,000); in the data active means inhibition above about 50%;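 further: promastigotes grown with compound for 44 hours at 28 °C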
# * marks the source's active call; other numbers are inactive results; / = no result given. The list is not random: actives were taken first. Their share in the collection is about 13%.
SMILES,CHOP inh,RAM inhibit,WT yeast gro inh,L major viab
COC(=O)c1ccc(CNC(=O)COC(=O)C2CC3C=CC2C3)cc1 (centres undefined),-2,0,-7,-5
CC(C)N(C(=O)CSc1nnc(-c2cc3ccccc3cc2O)n1Cc1ccco1)C(C)C,42,4,8,54*
Cn1cc(CN2CCN(Cc3ccccc3)CC2)c(-c2cccc(Cl)c2)n1,14,3,10,14
CC1=CC(C)(C)N2C(=O)C3(NCCc4c3[nH]c3ccccc43)c3cccc1c32 (centres undefined),4,-1,3,12
CCC(C(=O)OCC(=O)Nc1ccc(C(N)=O)cc1)c1ccccc1 (centres undefined),24,3,-20,-2
O=S(=O)(Nc1ccc(S(=O)(=O)Nc2ccccc2)cc1)c1ccccc1,-7,1,-2,0
CC1CCCC(CC(=O)O)(CC(=O)O)C1 (centres undefined),7,/,/,/
Cc1cc(C(=O)OCC(=O)Nc2cccnc2Cl)c2ccccc2n1,9,1,17,-2
CC(=O)C1=C(O)C(=O)N(c2cc(C(C)(C)C)on2)C1c1ccc(C(C)C)cc1 (centres undefined),72*,3,19,-9
CN(C)S(=O)(=O)c1ccc(Cl)c(C(=O)Nc2ccccc2[N+](=O)[O-])c1,22,2,2,61*
CCCCN(CC)Cc1ccc(CNC(=S)Nc2cccc(F)c2)o1,18,-1,11,78*
O=C(/C=C/c1ccco1)NCC1COc2ccccc2O1 (centres undefined),-8,/,/,/
CCCCCC1=CCC/C1=N\NC(=O)c1ccc2c(c1)OCO2,24,-1,-6,12
Cc1ccc(N2CCN(CC(O)COc3ccc([N+](=O)[O-])cc3)CC2)cc1 (centres undefined),11,1,15,97*
O=C1CCCCC1Sc1nnc(-c2ccc3c(c2)OCO3)o1 (centres undefined),50,2,4,5
CCc1sc(N(C(=O)Cc2ccccc2)c2ccccc2)nc1-c1ccccc1,35,11*,14,3
COc1ccc(CN2CCC(CO)(Cc3ccccc3C(F)(F)F)CC2)c(F)c1,19,3,27,77*
O=C(NCc1ccncc1)c1cc(C(=O)C2CC2)c[nH]1,22,0,6,-4
FC(F)(F)c1ccc(N=Cc2sc(N3CCOCC3)nc2-c2ccccc2)cc1,32,3,4,-10
CCOC(=O)c1c(C)n(C)c2ccc(OCC(O)CNC(CC)CO)cc12 (centres undefined),-23,2,-38,6
O=C(CSc1nnc(SCc2ccccc2)s1)N/N=C/c1c(Cl)cccc1Cl,61,10*,-10,-2
Cc1cc(C)cc(NC(=O)N2CCN(S(C)(=O)=O)CC2)c1,5,2,10,0
CN(C)CCn1c(=N)n(CC(O)c2ccc(Cl)c(Cl)c2)c2ccccc21 (centres undefined),-16,0,1,100*
O=C(OCC(=O)N1CCN(Cc2ccccc2)CC1)c1ccc(Cl)cc1,24,1,48,57*
Cc1ccc(C(=O)N2N=C3c4ccccc4S(=O)(=O)N3[C@H]2N(C)C)cc1,3,0,-4,-4
SMILES,CHOP inh,RAM inhibit,WT yeast gro inh,L major viab
Cc1ccc(Sc2ncnc3onc(C)c23)c(C)c1,22,2,61*,13
CCNc1nc(Sc2ccc(C)cc2)cc(C(F)(F)F)n1,87*,-1,85*,-2
O=C(N/N=C/c1cc([N+](=O)[O-])c(N2CCOCC2)cc1N1CCOCC1)c1cccnc1,-7,1,1,5
O=C1c2oc3ccccc3c(=O)c2C(c2cccs2)N1CCCN1CCOCC1 (centres undefined),80*,0,-3,-2
CC(C)CNC(=O)COc1cccc(C(=O)NCc2ccccc2)c1,29,0,-9,52*
CCOc1cc(/C=C/c2cc(C(=O)O)c3ccccc3n2)ccc1O,33,5,10,75*
CC(=NC(C)C)C1=C(O)CCC1=O,-28,1,-16,-7
CCCC1=C(C(=O)OCC)C(c2ccc(OC)c(CSc3ccccn3)c2)C(C#N)=C(N)O1 (centres undefined),21,1,14,10
OCC1(Cc2ccccc2)CCCN(Cc2c[nH]c3ccccc23)C1 (centres undefined),-14,1,14,13
O=C(CCC1CCCN(C(=O)c2ccsc2)C1)NCc1ccc(F)c(F)c1 (centres undefined),10,0,17,3
NC(=O)CC(NC(=O)c1ccc(Br)cc1)c1ccc(N2CCN(c3ccc(F)cc3)CC2)c([N+](=O)[O-])c1 (centres undefined),93*,/,/,/
Cc1ccc(C2CC(=O)Nc3cc4c(cc32)OCO4)o1 (centres undefined),-6,0,-16,27
COc1ccc(Cc2nc3ccccc3n2CC(=O)N/N=C/c2ccc(O)cc2)cc1OC,14,-2,3,-5
COc1ccc2ccccc2c1CN1CCN(Cc2ccccc2)CC1,17,3,-1,56*
COc1cc(CNCCO)ccc1OCC(=O)Nc1ccc(Br)cc1,32,0,-5,100*
OC(CSc1ccc(F)cc1)CN1CCN(c2ccccc2)CC1 (centres undefined),32,1,6,68*
CCOc1ccc(C(=O)Nc2nnc(C(C)C)s2)cc1OCC,-23,1,13,87*
Cc1ccc(SC(C)C(=O)Nc2ccccc2-c2ccccc2)cc1 (centres undefined),1,0,78*,16
COc1ccc(-c2nc(CS(=O)CC(=O)NCc3ccco3)c(C)o2)cc1 (centres undefined),23,1,7,-3
O=C(CN1C(=O)COc2ccccc21)N(Cc1cccnc1)Cc1ccccc1F,25,0,-1,96*
COc1ccc(CNc2oc(COc3ccccc3)nc2C#N)cc1,-14,5,7,0
Cc1cc2nc(-c3ccc(SCc4ccc(C#N)cc4)nc3)[nH]c2cc1C,20,3,-20,62*
Cc1sc2nc(CSc3ccccc3)nc(NCCN(C)C)c2c1C,23,1,15,92*
CCC1CCC2(CC1)NC(=O)N(CC(=O)Nc1cc(C)on1)C2=O (centres undefined),25,2,11,62*
COc1ccc(/C=N/NC(=O)c2cc(Br)ccc2O)cc1Cn1cc(Cl)cn1,49,7,22,26
SMILES,CHOP inh,RAM inhibit,WT yeast gro inh,L major viab
CN(CC(=O)Nc1ccc(F)cc1)C(=O)COc1ccc(C(=O)c2ccccc2)cc1,30,2,22,4
COc1ccc2[nH]cc(C(=O)CN3CCN(C/C=C/c4ccccc4)CC3)c2c1,38,1,-11,98*
Cc1cc(Cl)ccc1Oc1ncc(CN2CCN(c3ccccc3)CC2)s1,23,0,64*,-6
COc1ccc(C(OC(=O)c2ccco2)C(=O)NC(C)(C)C)cc1 (centres undefined),2,1,-14,-1
Cc1cccc(NC(=O)CN2C(=O)N/C(=C/c3cc(C)n(C(C)C)c3C)C2=O)c1,70,4,-19,36
Cc1c(C(=O)NC2CCCc3ccccc32)oc2ccc(S(=O)(=O)N3CCCCC3)cc12 (centres undefined),85*,5,9,4

# Source: PubChem
